In PubChem BioAssay AID2280 (The Scripps Research Institute Molecular Screening Center, 2010):
Screen size: about 320,000 compounds; about 1,400 (0.44%) were called active. The entries come from a sample that favours actives as a whole. A number with no mark means an inactive call.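 The calls were made as follows: active = percent inhibition above a per-plate cutoff, the plate mean of test compounds plus 3 SD (cut at about 30% in these data); inactive = the rest.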

biological target: Female germline-specific tumor suppressor gld-1 (Caenorhabditis elegans) (UniProt Q17339); experiment: GLD-1/TGE RNA complex disruptors, primary screen, biochemical, fluorescence polarization (AID 2280); details: purified GLD-1 + fluorescein TGE RNA, at 5.96 µM, stronger effect = higher value;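 also: 0% = DMSO wells with GLD-1 and probe and 100% = wells lacking GLD-1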
Sequence (Q17339 whole entry, looked up): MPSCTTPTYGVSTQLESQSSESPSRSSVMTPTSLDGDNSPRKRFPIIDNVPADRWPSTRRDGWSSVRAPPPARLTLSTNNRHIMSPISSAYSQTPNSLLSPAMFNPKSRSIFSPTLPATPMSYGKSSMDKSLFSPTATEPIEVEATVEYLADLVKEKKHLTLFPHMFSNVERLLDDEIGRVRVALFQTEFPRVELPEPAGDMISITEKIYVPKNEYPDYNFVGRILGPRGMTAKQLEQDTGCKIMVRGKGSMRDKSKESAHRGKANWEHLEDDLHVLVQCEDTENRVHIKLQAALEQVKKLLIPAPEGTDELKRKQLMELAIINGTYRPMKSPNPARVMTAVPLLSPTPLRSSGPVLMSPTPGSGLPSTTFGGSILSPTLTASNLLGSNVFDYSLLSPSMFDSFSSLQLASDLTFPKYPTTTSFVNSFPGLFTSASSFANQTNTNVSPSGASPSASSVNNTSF

| SMILES | inhibition |
| --- | --- |
| COc1cccc(NC(=O)NCCN2CCCCC2)c1 | 11.7% |
| C/C(=N\NC(=O)c1ccoc1C)c1ccccc1O | 2.44% |
| Cc1ccc(O)c(NC(=O)c2cc(-c3ccco3)on2)c1 | 1.89% |
| Cc1cc(C)n(-c2nc(O)cc(=O)[nH]2)n1 | 4.97% |
| C=C1CCN([C@@H](Cc2ccccc2)C(=O)N2CCOCC2)S(=O)(=O)c2ccccc21 | 39.9% (active) |
| CCOc1ccc2nc(N3CCCN(C(=O)Nc4ccccc4C)CC3)c(C#N)cc2c1 | 42% (active) |
| Cc1ccc(/C=N/NC(=O)COc2ccccc2-c2ccccc2)cc1 | 52.5% (active) |
| CNC(=S)NNC(=O)c1cccn(Cc2ccccc2)c1=O | 3.04% |
| CCOc1ccc(NC(=O)CSc2ncnc3c2sc2ccccc23)cc1 | 7.48% |
| Cc1cccc(N=C2NC(=O)CS2)c1C | 5.66% |
| COc1ccccc1C(=O)NCCC(=O)NCC(c1ccco1)N1CCCCC1 (stereo unspecified) | 3.67% |
| CCOC(=O)C1CCN(C(=O)CC2C(=O)N(Cc3ccccc3)C(C)c3nc4ccccc4n32)CC1 (stereo unspecified) | 3.57% |
| CC(=O)N/C(=N/c1nc(C)cc(C)n1)Nc1ccc(F)cc1F | -1.91% |
| Cc1ccc(OCC(=O)Nc2ccc(C(=O)O)cc2NC(=O)COc2ccc(C)c(C)c2)cc1C | 8.42% |
| O=C(CN1CCOC1=O)N1CCCC(Nc2ccc(F)c(F)c2)C1 (stereo unspecified) | -0.97% |
| O=C(COC(=O)c1ccncc1)Nc1ccc2c(c1)OCO2 | -0.85% |
| CCCn1c(C2CCCN2c2nc(-c3ccc(C)cc3)cs2)nc2cc(Cl)c(N3CCCCC3)cc21 (stereo unspecified) | 34.6% (active) |
| COc1cccc(NC(=O)CN(C)CC(=O)c2c(N)n(Cc3ccccc3)c(=O)n(C)c2=O)c1 | 3.38% |
| CC(OC(=O)c1ccc2noc(-c3ccccc3)c2c1)C(N)=O (stereo unspecified) | 6.97% |
| CSCCC(NS(=O)(=O)c1ccc2c(c1)oc(=O)n2C)C(=O)NCc1ccccc1 (stereo unspecified) | 4.5% |
| CC(C)n1cnc2c(NCc3ccccc3)cc(N[C@@H](CO)Cc3ccccc3)cc21 | 43.8% (active) |

| SMILES | inhibition |
| --- | --- |
| CCOc1ccc(CNC(=O)C2CCC(=O)N2C2CCCC2)cc1OC (stereo unspecified) | 7.99% |
| Cc1ccc(C(=O)NCC(=O)OCC(=O)Nc2cccc(S(=O)(=O)N3CCCC3)c2)cc1C | 7.23% |
| Cc1ccc(S(=O)(=O)c2c[nH]c3ccc(Cl)cc3c2=O)cc1 | 1.43% |
| COC(=O)CCCC1=CC2=C(c3ccccc3)C(=O)C(C)(OC(=O)C3CCCC3)C(=O)C2=CN1c1ccc(OC)cc1 (stereo unspecified) | 7.24% |
| CN1c2ccc(C=O)c3c(C=O)ccc(c23)N(C)C1(C)C | 134% (active) |
| COCCn1c(N)c(NCc2ccccc2)c(=O)[nH]c1=O | 94.7% (active) |
| CCOc1ccc(N2CC(C(=O)NCCN3C(=O)S/C(=C\c4cccnc4)C3=O)CC2=O)cc1 (stereo unspecified) | -0.09% |
| CC(NC(=O)CSc1nc2c(cc1C#N)CN(C)CC2)c1ccccc1 (stereo unspecified) | 35.9% (active) |
| CNC(=O)c1cccc2nc3ccccc3nc12 | 3% |
| COc1ccc(Nc2cc(Cl)ccc2C(=O)O)cn1 | 66.1% (active) |
| O=C1c2ccccc2C(=O)c2c1cccc2N1CCN(CCO)CC1 | 48.6% (active) |
| C=CCN(Cc1nc(-c2cc(OC)c3c(c2)OCO3)oc1C)C1CCS(=O)(=O)C1 (stereo unspecified) | 3% |
| COc1cc(C(=O)NCc2cc3cc(Cl)ccc3n2C)cc(OC)c1OC | -2.07% |
| C=CCC(NC(=O)Cc1ccccc1)C(=O)NCCC (stereo unspecified) | -2.12% |
| COCCn1c(SCC(=O)N2CCCCCC2)nc2c(c1=O)SCC2 | -2.72% |
| CC1=CC2=NC(=O)/C(=C/c3coc4ccccc4c3=O)C(=N)N2O1 | 32.9% (active) |
| COC(=O)c1ccc(CNC(=O)C2CCC(=O)N(Cc3ccccn3)C2)cc1 (stereo unspecified) | 0.64% |
| CCOC(=O)c1cccc(NC(=O)CN2C(=O)C3CC=CCC3C2=O)c1 (stereo unspecified) | 4.12% |
| Cc1ccc(NC(=O)C(=O)NCc2ccc(/C=N/NC(=O)c3c(C)nc4cc(C)ccn34)o2)cc1 | 1.79% |
| Cc1ccc(C2(C)NC(=O)N(CC(=O)N3CC(=O)Nc4ccccc43)C2=O)cc1 (stereo unspecified) | -0.04% |
| CCCCNc1c(-c2cccc(Sc3ccc(OC)cc3)c2)nc2ccccn12 | 2.4% |

| SMILES | inhibition |
| --- | --- |
| Oc1ccc(-c2onc3ccc(Cl)cc23)cc1 | 8.29% |
| O=C(NCCc1ccccc1)C1CCN(S(=O)(=O)c2ccc(Br)s2)CC1 | 4.67% |
| CCC(C)[C@H](NC(=O)N1CCn2c1nc1ccccc12)C(=O)NCc1ccc(OC)cc1 (stereo partly specified) | 12.5% |
| Cc1ccc(-c2nnc(Nc3ccc(C(=O)N(C)C)cc3)c3ccccc23)cc1S(N)(=O)=O | 6.66% |
| COCCN1C=C2C(=O)C(C)(OC(=O)C3CCCC3)C(=O)C=C2C=C1c1ccsc1 (stereo unspecified) | 23.1% |
| COc1ccc(-c2nc(CS(=O)CC(=O)NCc3ccccc3)c(C)o2)cc1OC (stereo unspecified) | -5.15% |
| COc1cc([C@H](Cc2ccccc2)NC(C)=O)oc(=O)c1 | 43.8% (active) |
| COc1cccc(NC(=O)C(=O)c2cn(CC(=O)N3CCOCC3)c3ccccc23)c1 | 9.65% |
| CSc1ccc(S(=O)(=O)Nc2cccc(F)c2)cc1 | 11.1% |
| CCOc1ccc(C2=CC(c3ccccc3)n3ncnc3N2)cc1 (stereo unspecified) | 11.7% |
| O=C(COC(=O)[C@H](Cc1ccccc1)NC(=O)c1cccs1)Nc1cc(F)ccc1F | 8.92% |
| COc1cc(/C=C2\Oc3ccc(C#Cc4ccc(O)cc4)cc3C2=O)cc(OC)c1 | -7.59% |
| Cc1ccc(OCCNC(=O)CNC(=O)c2ccc(C)c(C)c2)cc1 | -0.98% |
| CCOC(=O)Cc1csc(SCC(=O)NC(C)C23CC4CC(CC(C4)C2)C3)n1 (stereo unspecified) | -5.16% |
| COc1ccccc1C(=O)N(C1=NC(C)CS1)c1ccc(Cl)cc1 (stereo unspecified) | 5.47% |
| COCCN(C(=O)c1ccccc1F)c1c(N)n(Cc2ccccc2)c(=O)[nH]c1=O | 1.28% |
| CCOC(=O)C(C)n1cnc2c(nnn2-c2ccc(F)cc2)c1=O (stereo unspecified) | 2.21% |
| COc1ccc(Nc2nc(-c3cccnc3)nc3ccccc23)cn1 | 100% (active) |
| O=C(COC(=O)c1cc[n+]([O-])cc1)Nc1ccc(Cl)c(C(F)(F)F)c1 | 8.04% |
